# Target: AgAbp1
# Assay: SPOT peptide array binding signal intensity (averaged, normalized) (arbitrary units (background-subtracted, floor 0; scale differs between SH3 domains)); higher = stronger binding of the SH3 domain to the peptide
# Procedure, shortened: (§1)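 The binding signal is the normalized, background-subtracted spot intensity averaged over replicates; its arbitrary units differ between domains. It was obtained by incubating 10 μg/ml GST-fused SH3 domains from four yeast species overnight at 4°C in TBS-based blocking buffer on cellulose membranes with synthetic 15-mer peptides, cysteines replaced by serines, then detecting with anti-GST antibody, HRP anti-mouse secondary and luminol.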
row,Binder,SPOT peptide array binding signal intensity
1,APKHAPPPVPNETDN,≤ 0

# Target: AgBbc1
# Assay: as above
# Procedure, shortened: as §1
row,Binder,SPOT peptide array binding signal intensity
1,APKHAPPPVPNETDN,≤ 0

# Target: AgBem1-D1
# Assay: as above
# Procedure, shortened: as §1
row,Binder,SPOT peptide array binding signal intensity
1,APKHAPPPVPNETDN,≤ 0

# Target: AgBzz1-D1
# Assay: as above
# Procedure, shortened: as §1
row,Binder,SPOT peptide array binding signal intensity
1,APKHAPPPVPNETDN,72

# Target: AgBzz1-D2
# Assay: as above
# Procedure, shortened: as §1
row,Binder,SPOT peptide array binding signal intensity
1,APKHAPPPVPNETDN,≤ 0

# Target: AgCyk3
# Assay: as above
# Procedure, shortened: as §1
row,Binder,SPOT peptide array binding signal intensity
1,APKHAPPPVPNETDN,≤ 0

# Target: AgFus1
# Assay: as above
# Procedure, shortened: as §1
row,Binder,SPOT peptide array binding signal intensity
1,APKHAPPPVPNETDN,≤ 0

# Target: AgHof1
# Assay: as above
# Procedure, shortened: as §1
row,Binder,SPOT peptide array binding signal intensity
1,APKHAPPPVPNETDN,≤ 0

# Target: AgHse1
# Assay: as above
# Procedure, shortened: as §1
row,Binder,SPOT peptide array binding signal intensity
1,APKHAPPPVPNETDN,≤ 0

# Target: AgLsb1
# Assay: as above
# Procedure, shortened: as §1
row,Binder,SPOT peptide array binding signal intensity
1,APKHAPPPVPNETDN,≤ 0

# Target: AgLsb4
# Assay: as above
# Procedure, shortened: as §1
row,Binder,SPOT peptide array binding signal intensity
1,APKHAPPPVPNETDN,≤ 0

# Target: AgMyo5
# Assay: as above
# Procedure, shortened: as §1
row,Binder,SPOT peptide array binding signal intensity
1,APKHAPPPVPNETDN,1790

# Target: AgNbp2
# Assay: as above
# Procedure, shortened: as §1
row,Binder,SPOT peptide array binding signal intensity
1,APKHAPPPVPNETDN,≤ 0

# Target: AgRvs167
# Assay: as above
# Procedure, shortened: as §1
row,Binder,SPOT peptide array binding signal intensity
1,APKHAPPPVPNETDN,≤ 0

# Target: AgSho1
# Assay: as above
# Procedure, shortened: as §1
row,Binder,SPOT peptide array binding signal intensity
1,APKHAPPPVPNETDN,≤ 0

# Target: AgSla1-D1-D2
# Assay: as above
# Procedure, shortened: as §1
row,Binder,SPOT peptide array binding signal intensity
1,APKHAPPPVPNETDN,≤ 0

# Target: AgSla1-D3
# Assay: as above
# Procedure, shortened: as §1
row,Binder,SPOT peptide array binding signal intensity
1,APKHAPPPVPNETDN,2.5

# Target: CaAbp1-D1
# Assay: as above
# Procedure, shortened: as §1
row,Binder,SPOT peptide array binding signal intensity
1,APKHAPPPVPNETDN,≤ 0

# Target: CaAbp1-D2
# Assay: as above
# Procedure, shortened: as §1
row,Binder,SPOT peptide array binding signal intensity
1,APKHAPPPVPNETDN,≤ 0

# Target: CaBbc1
# Assay: as above
# Procedure, shortened: as §1
row,Binder,SPOT peptide array binding signal intensity
1,APKHAPPPVPNETDN,0.25

# Target: CaBem1-D1
# Assay: as above
# Procedure, shortened: as §1
row,Binder,SPOT peptide array binding signal intensity
1,APKHAPPPVPNETDN,≤ 0

# Target: CaBzz1-D1
# Assay: as above
# Procedure, shortened: as §1
row,Binder,SPOT peptide array binding signal intensity
1,APKHAPPPVPNETDN,992

# Target: CaBzz1-D2
# Assay: as above
# Procedure, shortened: as §1
row,Binder,SPOT peptide array binding signal intensity
1,APKHAPPPVPNETDN,115

# Target: CaCyk3
# Assay: as above
# Procedure, shortened: as §1
row,Binder,SPOT peptide array binding signal intensity
1,APKHAPPPVPNETDN,≤ 0

# Target: CaFus1
# Assay: as above
# Procedure, shortened: as §1
row,Binder,SPOT peptide array binding signal intensity
1,APKHAPPPVPNETDN,≤ 0

# Target: CaHof1
# Assay: as above
# Procedure, shortened: as §1
row,Binder,SPOT peptide array binding signal intensity
1,APKHAPPPVPNETDN,≤ 0

# Target: CaHse1
# Assay: as above
# Procedure, shortened: as §1
row,Binder,SPOT peptide array binding signal intensity
1,APKHAPPPVPNETDN,1.75

# Target: CaLsb1
# Assay: as above
# Procedure, shortened: as §1
row,Binder,SPOT peptide array binding signal intensity
1,APKHAPPPVPNETDN,≤ 0

# Target: CaLsb4
# Assay: as above
# Procedure, shortened: as §1
row,Binder,SPOT peptide array binding signal intensity
1,APKHAPPPVPNETDN,≤ 0

# Target: CaMyo5
# Assay: as above
# Procedure, shortened: as §1
row,Binder,SPOT peptide array binding signal intensity
1,APKHAPPPVPNETDN,110
